Assay outcomes: PubChem, National Center for Advancing Translational Sciences (NCATS)
VP16 counter: counter-screen for ROR gamma inhibitors: Gal4-VP16 reporter. Drosophila S2 Gal4-VP16 UAS-luciferase, luminescence, 20 h. Potency, µM (highest dose often 53.6 µM), for the others: at the highest dose activity, negative = inhibition, most hits filed as inhibitors. 310,000 tested, 3.5% active. AID 2546;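 also: Gal4-VP16 expression switched on by copper sulfate through the metallothionein promoter; nearly all actives have a fitted effect of over 50% in size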
RORgamma inh: inhibitors of mouse ROR gamma transcriptional activity | Potency, µM (top dose mostly 53.6 µM), for inactives: at the highest dose activity change, negative = inhibition, usual class: inhibitors | AID 2551 | 310,000 tested, 5.4% active | P51450 | Drosophila S2 Gal4-RORgamma UAS-luciferase reporter, 20 h; also: nearly all actives have a fitted effect of over 60% in size
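Compounds are pin-transferred onto Drosophila Schneider cells expressing a copper-inducible Gal4–ROR gamma transactivation domain fusion. After 1 hr, copper sulfate is added to 700 uM final; luciferase is read 20 hr later.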
ALOX12 inh: inhibitors of human 12S-lipoxygenase ALOX12; P18054; purified 12hLO, xylenol orange hydroperoxide absorbance; Potency, µM (highest dose often 108 µM), for the others: at the highest dose activity change, negative = inhibition, usual class: inhibitors; 580,000 tested, 1.1% active; AID 1671190
Target sequence (P18054 whole entry, looked up): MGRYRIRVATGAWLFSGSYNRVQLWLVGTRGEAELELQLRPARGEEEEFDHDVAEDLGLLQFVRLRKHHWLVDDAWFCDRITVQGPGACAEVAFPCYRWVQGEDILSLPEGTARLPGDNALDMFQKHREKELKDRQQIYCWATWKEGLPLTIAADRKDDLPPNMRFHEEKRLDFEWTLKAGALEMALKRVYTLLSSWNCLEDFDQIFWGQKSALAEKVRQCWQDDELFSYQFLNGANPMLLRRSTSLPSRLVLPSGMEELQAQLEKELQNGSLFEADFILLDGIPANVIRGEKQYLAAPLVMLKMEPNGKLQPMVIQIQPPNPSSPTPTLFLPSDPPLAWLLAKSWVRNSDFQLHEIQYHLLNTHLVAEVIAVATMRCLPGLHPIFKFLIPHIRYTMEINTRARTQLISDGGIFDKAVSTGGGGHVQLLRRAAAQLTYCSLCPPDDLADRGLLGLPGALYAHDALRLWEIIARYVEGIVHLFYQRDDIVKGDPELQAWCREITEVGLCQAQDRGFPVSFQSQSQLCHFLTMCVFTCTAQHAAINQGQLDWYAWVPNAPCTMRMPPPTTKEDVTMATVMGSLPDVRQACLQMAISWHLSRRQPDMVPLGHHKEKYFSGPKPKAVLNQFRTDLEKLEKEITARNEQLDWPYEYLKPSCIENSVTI
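Purified human 12hLO at 150 nM in 25 mM Hepes, 0.01% Triton X-100, pH 7.0, preincubated 15 min at room temperature with compound. Reaction started with 40 uM arachidonic acid, 30 min at room temperature. Hydroperoxide measured by Fe-xylenol orange, 573/405 nm absorbance ratio.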
ELG1 repair inh: inhibitors of ELG1-dependent DNA repair in HEK293T cells | HEK293T ELG1-luciferase reporter, luminescence, 16 h; DNA damage induced by 5-fluorouridine | 330,000 tested, 2.3% active | Potency, µM (series often up to 46.1 µM), without a hit: at the highest dose activity change, negative = inhibition, most hits filed as inhibitors; also: nearly all actives have a fitted effect of over 55% in size
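DMSO vehicle served as the neutral condition. Each well held 2,000 cells given 5-fluorouridine plus compound; after 16 hr at 37 °C/5% CO2, ONE-Glo was added and luciferase measured 30 min later.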
TDP1 cell CPT: DT40-hTDP1 cell growth loss with CPT; Potency, µM (titrated, usually from 46.2 µM), for the others: at the top dose activity change, negative = growth inhibition, usual class: inhibitors; chicken DT40 Tdp1-/-;hTDP1 cells + 20 nM CPT, ATP luminescence, 48 h; AID 686979; 420,000 tested, 12% active; also: nearly all actives have a fitted effect of over 55% in size
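Cell growth measured by CellTiter-Glo luminescence after a minimum 48 h, 37 C compound exposure with 20 nM CPT in Tdp1-knockout DT40 cells stably expressing hTDP1, seeded 400/well; qHTS titration format.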
DT40 TDP1 no CPT: qHTS for Inhibitors of human tyrosyl-DNA phosphodiesterase 1 (TDP1): qHTS in cells in absence of CPT; DT40 Tdp1-/- hTDP1 cells, no CPT, ATP luminescence, 48 h; Potency, µM (series often up to 46.2 µM), for inactives: at the highest dose activity change, negative = growth inhibition, hits mostly inhibitors; 420,000 tested, 15% active; AID 686978, 2013; also: nearly all actives have a fitted effect of over 55% in size
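Seeded 400 DT40-hTDP1 cells/well (vehicle DMSO, no 20 nM CPT); pinned compounds; ≥48 hr at 37 °C; CellTiter-Glo luminescence as viability measure.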
Active calls of the source: *; [ ] = another dose, or the depositor's remark. A selection: hits, their analogues and other compounds. The true share with any hit is near 15%. Calls follow the shape of the dose curve; as a rule, active = well fitted curve in the direction sought with a large enough effect; inconclusive = small, poorly fitted or top-dose-only effect, or another doubt; inactive = no such curve, though single readings can be large; an effect the other way counts as inactive or inconclusive. % is scaled to controls: 0 for no effect and ±100 for the full control effect; potency is read from the fitted curve at half-maximal effect.

O=C(N/N=C/c1ccc[nH]1)c1ccncc1 was read as VP16 counter inconclusive, RORgamma inh 20µM*, ALOX12 inh -6%, ELG1 repair inh 17%, TDP1 cell CPT -7% and DT40 TDP1 no CPT -11%.
`COc1ccc(CCN(C)CCCOc2ccc(S(=O)(=O)c3[nH]c4ccccc4c3C(C)C)cc2)cc1OC` gave VP16 counter 18µM*, RORgamma inh 14µM*, ALOX12 inh 0%, TDP1 cell CPT 13µM* and DT40 TDP1 no CPT 9.4µM*.
CC1=C(C(=O)N2CCCCCC2)CC(CC(=O)NCC2CCCCC2)C(=O)N1Cc1ccccc1 (configuration not stated) was read as ALOX12 inh 5%, TDP1 cell CPT inconclusive and DT40 TDP1 no CPT inconclusive.
C=CCN1CN(Cc2ccco2)CNC1=S was read as VP16 counter inconclusive, RORgamma inh 13µM*, ALOX12 inh -4%, ELG1 repair inh 12%, TDP1 cell CPT -21% and DT40 TDP1 no CPT inconclusive.
COc1ccc(OC)c(C(=O)N2CCC(C(=O)O)CC2)c1 was read as ALOX12 inh -7%.
For Cc1cccc(N2CC(C(=O)Nc3cccc(S(=O)(=O)N4CCCCC4)c3)CC2=O)c1C (configuration not stated) the results were ALOX12 inh 1%, ELG1 repair inh inconclusive, TDP1 cell CPT 18µM* and DT40 TDP1 no CPT inconclusive.
COc1ccc(OC)c2nc3c(C(=O)NCCN(C)C)cccc3nc12 was read as ALOX12 inh -6%, TDP1 cell CPT 1.6µM* and DT40 TDP1 no CPT 2.6µM*.
`COc1ccc(S(=O)(=O)Nc2cccc(-c3ccc(N4CCCCCC4)nn3)c2)c(OC)c1` gave VP16 counter 27%, RORgamma inh inconclusive, ALOX12 inh 5%, ELG1 repair inh inconclusive, TDP1 cell CPT inconclusive and DT40 TDP1 no CPT 29µM*.
For CC(=O)NC12CC3CC(C1)CC(C(=O)NCc1ccc(C(=O)N4CCCCC4)cc1)(C3)C2 the results were ALOX12 inh -9%.
Screening Cc1ccccc1NNC(N)=S returned VP16 counter inconclusive, RORgamma inh inconclusive, ALOX12 inh inconclusive, ELG1 repair inh -1%, TDP1 cell CPT 21µM* and DT40 TDP1 no CPT 23µM*.
`COc1cnc(-c2ccccn2)nc1Sc1cccc(Cl)c1` gave VP16 counter 8.9µM*, RORgamma inh 2µM*, ALOX12 inh -15%, ELG1 repair inh inconclusive, TDP1 cell CPT 1.3µM* and DT40 TDP1 no CPT 1.3µM*.
For CC(C)(C)OC(=O)COc1cc(OCC(=O)OC(C)(C)C)c2c(=O)cc(-c3ccccc3)oc2c1 the results were VP16 counter 4%, RORgamma inh -4%, ALOX12 inh -12%, ELG1 repair inh inconclusive, TDP1 cell CPT inconclusive and DT40 TDP1 no CPT 18µM*.
CC(C)(Oc1ccc(Cl)cc1)C(=O)NCc1n[nH]c(=O)c2ccccc12 was read as ALOX12 inh 4%, ELG1 repair inh -7%, TDP1 cell CPT 21µM* and DT40 TDP1 no CPT inconclusive.
COc1ccc2cnn(CC(=O)N(Cc3ccccc3)Cc3ccccc3)c(=O)c2c1OC was read as ALOX12 inh 25%.
CCOC(=O)C1CCN(c2c(C(=O)c3ccc(OC)cc3)cnc3ccccc23)CC1 was read as ALOX12 inh -29%, TDP1 cell CPT 21µM* and DT40 TDP1 no CPT 16µM*.
For COC(=O)c1cc(NC(=O)c2cc(-c3ccc(Cl)cc3)oc2C(F)(F)F)ccc1N1CCOCC1 the results were VP16 counter inconclusive, RORgamma inh 40%, ALOX12 inh inconclusive, ELG1 repair inh -29%, TDP1 cell CPT inconclusive and DT40 TDP1 no CPT 18µM*.
CC(=O)c1ccc(N2CCN(C(=O)CCCn3c(=S)[nH]c4cc5c(cc4c3=O)OCO5)CC2)cc1 was read as VP16 counter inconclusive, RORgamma inh 11µM*, ALOX12 inh 0%, ELG1 repair inh 18µM*, TDP1 cell CPT -28% and DT40 TDP1 no CPT -29%.
`COc1cccc(CN2CCC(N3C(=O)C(OC)C34CCOCC4)CC2)n1` (configuration not stated) gave ALOX12 inh 40%.
Cn1cccc1C(=O)OCC(=O)NCc1ccc2c(c1)OCO2 was read as ALOX12 inh 81%, ELG1 repair inh inconclusive, TDP1 cell CPT -4% and DT40 TDP1 no CPT -4%.
`Cc1ccc(CN2CCc3nc(C(C)C)nc(-c4ccc(O)cc4)c3CC2)cc1` gave ALOX12 inh 45µM*.
Cc1onc(-c2c(F)cccc2Cl)c1C(=O)Nc1nnc(C2CC2)s1 was read as VP16 counter -10%, RORgamma inh 24%, ALOX12 inh 426%, ELG1 repair inh -30%, TDP1 cell CPT inconclusive and DT40 TDP1 no CPT inconclusive.
Screening CCOCCCNC(=O)C(NC(=O)C1CCC(CC)CC1)C(C)C (configuration not stated) returned ALOX12 inh 6%.
Screening COc1ccc(/C=C2\SC(=O)N(CC(=O)NNC(=O)c3ccccc3O)C2=O)cc1OC returned VP16 counter inconclusive, RORgamma inh 25%, ALOX12 inh -12%, ELG1 repair inh inconclusive, TDP1 cell CPT -5% and DT40 TDP1 no CPT inconclusive.
For COc1ccccc1CCC(=O)Nc1ccc(OC)c(S(=O)(=O)N2CCCCC2)c1 the results were ALOX12 inh -5%, ELG1 repair inh inconclusive, TDP1 cell CPT inconclusive and DT40 TDP1 no CPT -27%.
For Cn1nnnc1SCC(=O)c1ccc(-c2ccccc2)cc1 the results were ALOX12 inh 6%.
c1ccc(N2CCN(CCNCC3CNc4ccnn4C3)CC2)cc1 (configuration not stated) was read as ALOX12 inh 15%.
For Cc1ccc(-c2n[nH]c(=S)nc2-c2ccc(C)cc2)cc1 the results were VP16 counter inconclusive, RORgamma inh 5µM*, ALOX12 inh inconclusive, ELG1 repair inh 1%, TDP1 cell CPT inconclusive and DT40 TDP1 no CPT inconclusive.
